# Screening data as filed in PubChem BioAssay.
# TEAD-YAP inh = TEAD-YAP interaction inhibition; HEK-TIYL cells, TEAD-Gal4/YAP UAS-luciferase luminescence; AID 1259422; 1.4% of 640,000 active; inhibition, % at 9.12 µM; in the data active = inhibition above about 32%;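 note: 0% = median of test compound wells and 100% = reference inhibitor wells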
# FBW7 activator = human FBW7 E3 ligase activation, primary screen; Q969H0; AlphaScreen FBW7–phospho-cyclin E peptide binding, activator screen; normalized activity (activation), % at 26.1 µM; 0.13% of 650,000 active; AID 1259310; in the data active = normalized activity above about 1.9%;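 note: purified mutant Fbw7 with reduced substrate affinity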
# MITF inh = human MITF inhibition, primary screen. AID 1259374. inhibition, % at 2.6 µM. O75030. AlphaScreen MITF homodimerization, bead proximity signal. 0.91% of 650,000 active; in the data active = inhibition above about 50%;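 note: 0% = vehicle wells with protein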
# Target sequence (O75030 whole entry, looked up): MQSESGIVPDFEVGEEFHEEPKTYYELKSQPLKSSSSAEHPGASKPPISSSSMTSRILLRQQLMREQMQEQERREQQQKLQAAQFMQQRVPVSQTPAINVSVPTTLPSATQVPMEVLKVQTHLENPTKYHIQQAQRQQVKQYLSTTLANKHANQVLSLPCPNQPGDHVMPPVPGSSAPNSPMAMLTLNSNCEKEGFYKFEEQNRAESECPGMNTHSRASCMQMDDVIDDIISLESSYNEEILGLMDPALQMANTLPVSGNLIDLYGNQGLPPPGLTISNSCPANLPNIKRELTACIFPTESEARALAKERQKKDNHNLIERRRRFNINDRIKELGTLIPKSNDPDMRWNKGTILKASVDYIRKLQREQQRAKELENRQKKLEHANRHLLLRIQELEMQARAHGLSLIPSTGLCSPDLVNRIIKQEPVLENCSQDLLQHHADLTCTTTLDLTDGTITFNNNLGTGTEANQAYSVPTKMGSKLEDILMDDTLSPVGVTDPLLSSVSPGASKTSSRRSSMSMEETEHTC
# GPR151 ag = human GPR151 activation | Q8TDV0 | PathHunter beta-arrestin GPR151 cells, luminescence | activation, % at 11.2 µM | 1% of 650,000 active | AID 1508602; in the data active = activation above about 4.9%;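 note: 0% = median of compound wells and 100% = cells with positive control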
# MITF confirm = human MITF inhibition, confirmation; shares compounds with MITF inh; AlphaScreen MITF homodimerization, biotin/His-MITF beads; inhibition, % at 2.6 µM; 16% of 4,700 active;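 active = inhibition above a cutoff derived from the DMSO control wells, cut at about 28% in these data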;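 note: 0% = MITF dimer wells with DMSO only; inhibitors lower the bead chemiluminescence by keeping MITF from dimerizing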
# AS interf DR = AlphaScreen optical interference, dose response counter-screen; shares compounds with MITF inh; AlphaScreen optical interference counterscreen, cell-free; IC50, µM; 6% of 480 active; call rule not given here
# AS interf ctr = AlphaScreen optical interference, counter-screen; shares compounds with MITF inh; LysRS AlphaScreen counterscreen, signal interference, triplicate; inhibition, % at 2.6 µM; 7.6% of 4,700 active;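 active = inhibition above a cutoff derived from the DMSO control wells, cut at about 30% in these data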
# An asterisk follows results filed as active; nt = no result shown. This is a sample that favours compounds with a hit; in the whole collection about 3.5% have one here.
SMILES,TEAD-YAP inh,FBW7 activator,MITF inh,GPR151 ag,MITF confirm,AS interf ctr,others
c1ccc(-c2cc(N3CCOCC3)nc(-c3ccccn3)n2)nc1,45*,-1,113*,-1,117*,100*,
COCCn1c(C)cc(C(=O)CSc2nc(-c3cccc([N+](=O)[O-])c3)cs2)c1C,-10,0,-10,0,nt,nt,
Clc1ccccc1CN1CCN(Cc2ccco2)CC1,-20,0,69*,1,16,16,
COc1ccc(S(=O)(=O)Nc2cc(C(N)=O)cc(C(N)=O)c2)cc1,-3,0,23,0,nt,nt,
COc1ccc(-c2[nH]nc3nc(-c4cc(OC)c(O)c(OC)c4)cc(C(=O)O)c23)cc1,-4,0,70*,1,19,27,
Cc1ccc(C(=O)N/C(=C/c2ccc([N+](=O)[O-])o2)C(=O)O)cc1,6,0,70*,1,54*,5,AS interf DR=>5.9
CC(C)(C)c1ccc(OCCn2cncn2)c(Cl)c1,-10,0,58*,-1,32*,18,AS interf DR=>6.5
O=C(Cc1cn(-c2ccc(Cl)nn2)c2ccccc12)NCc1ccccc1,-9,0,72*,1,8,5,
Cc1ncc(CO)c(/C=N/Nc2ccc(C(F)(F)F)cn2)c1O,30,-1,58*,4,23,100*,
CC(C)NC(=O)C1CCN(Cc2ccc(C(F)(F)F)cc2)CC1,1,1,52*,-1,-5,-5,
COC(=O)c1ccc(CSc2nc(C)cc(=O)[nH]2)cc1,4,0,-9,-1,nt,nt,
CC(C)(C)C(=O)Nc1nnc(-c2ccccc2Cl)s1,-26,0,-5,3,nt,nt,
CCCCN(Cc1ccco1)C(=O)C(=O)Nc1ccc2nc3n(c(=O)c2c1)CCCCC3,-2,1,76*,-1,8,21,
N#Cc1ccsc1NC(=O)COC(=O)CNC(=O)c1cc(Cl)cc([N+](=O)[O-])c1,-15,0,6,1,nt,nt,
COc1cccc(C(=O)Nc2nc(-c3cccc([N+](=O)[O-])c3)cs2)c1,-10,0,19,-1,nt,nt,
C/C=C/c1ccc(OCCn2cncn2)c(OC)c1,-5,0,55*,0,13,17,
COc1ccc(NC(=O)C2(N(Cc3ccccc3)C(=O)Cc3nc(N)n[nH]3)CCCCC2)cc1,-6,0,22,-2,nt,nt,
COC(=O)c1cc(S(=O)(=O)NCCc2ccc(C)cc2)cn1C,7,0,24,0,nt,nt,
Nc1c(Br)cc2c(c1Br)C(=O)c1ccccc1C2=O,-25,0,-4,-1,nt,nt,
OCCNCCCCOc1cccc(Cl)c1Cl,13,1,35,-4,nt,nt,
COc1ccc(CNC(C)c2ccc(-n3ccnc3)cc2)cc1F (stereo not drawn),0,0,66*,1,14,19,
COc1ccc(NC(=O)CN2C(=O)CC(c3ccccc3)Sc3ccccc32)cc1 (stereo not drawn),1,0,-3,-1,nt,nt,
CN1CCN(c2ccnc3c(-c4ccc(Cl)cc4)cnn23)CC1,-54,0,-9,0,nt,nt,
CCOc1ccc(CN2CCN(c3ccccn3)CC2)cc1,11,0,25,0,nt,nt,
CC1C(=O)NN=C1C(=O)N/N=C\c1cccc(O)c1 (stereo not drawn),28,1,28,-7,nt,nt,
SMILES,TEAD-YAP inh,FBW7 activator,MITF inh,GPR151 ag,MITF confirm,AS interf ctr,others
O=[N+]([O-])c1ccc(N2CCN(Cc3cc(Br)cs3)CC2)cc1,6,0,56*,1,4,6,
Cc1cc(=O)[nH]c(N/N=C/c2c3ccccc3cc3ccccc23)n1,-1,0,51*,-2,24,-4,
O=C1N[C@@H](Cc2c[nH]c3ccccc23)C(=O)N2CCN(C(=O)NC3CCCCC3)C[C@H]12,12,0,76*,-2,72*,-9,AS interf DR=>6.5
O=C(CCc1ccc2c(c1)OCO2)NCC1Cc2cc(Cl)cc(-c3cnccn3)c2O1 (stereo not drawn),6,0,2,0,nt,nt,
Cc1cc(NC(=O)CSc2nc3ccccc3c(=O)n2CCCC(=O)NCCc2ccccc2)n[nH]1,19,0,-4,0,nt,nt,
Nc1ccc(C(=O)Nc2nc3ccc(C(=O)N4CCOCC4)cc3s2)cc1,8,0,-2,-1,nt,nt,
COc1ccc(CCNC(=O)c2sc3ncn(Cc4ccccc4Cl)c(=O)c3c2C)cc1OC,-14,0,20,0,nt,nt,
Cc1cc(C(C)(C)C)ccc1OCCN1CCN(C)CC1,2,0,87*,1,27,20,
CN(CC(=O)Nc1cccc(F)c1)CC(=O)Nc1ccccc1Oc1ccccc1,-4,0,70*,4,-10,9,
COc1ccc(S(=O)(=O)N2CCC(N3CCN(C)CC3)CC2)cc1,5,0,73*,-1,2,6,
Cc1cc(C)nc(NC(N)=NCc2ccccc2)n1,5,0,7,0,nt,nt,
O=C1N[C@H](Cc2ccccc2)C(=O)N2CCN(C(=O)NC3CCCCC3)C[C@H]12,3,-1,74*,-1,71*,-9,AS interf DR=>6.5
O=C(Nc1ccccc1)C1CCN(c2ccc(Nc3ccc(N4CCOCC4)cc3)nn2)CC1,-5,0,12,0,nt,nt,
CC1CC(C)(C)N(C(=O)CN2CCN(C)CC2)c2ccccc21 (stereo not drawn),12,1,81*,-2,5,14,
Cc1nn(-c2ccc(F)cc2)c(C)c1CNCc1ccccc1,-3,0,70*,0,25,10,
Cc1c(C(=O)Nc2ccccc2C(N)=O)sc2nc3n(c(=O)c12)CCCCC3,-20,0,1,0,nt,nt,
CC(=O)Nc1ccc(C(=O)N2CCN(c3cccc(C)c3C)CC2)cc1,-11,0,-5,1,nt,nt,
C=CCNCCC1CCC(=O)N1Cc1ccc(C)o1 (stereo not drawn),-1,1,14,3,nt,nt,
O=C(Oc1ccc([N+](=O)[O-])c2cccnc12)c1ccc(F)cc1,13,0,60*,1,66*,100*,
CCOC(=O)c1cc(N2C(=O)C3C4C=CC(C4)C3C2=O)ccc1Cl (stereo not drawn),-7,0,59*,4,55*,9,AS interf DR=>6.5
Cc1cc(-c2cncnc2C2CCCN(Cc3ccccn3)C2)on1 (stereo not drawn),2,0,9,0,nt,nt,
C=CCc1cc(OC)ccc1OCCCCn1ccnc1,4,0,78*,-1,9,11,
CCOc1ccc(S(=O)(=O)NC2CC2)cc1,5,0,7,3,nt,nt,
CC1(C)CC(NC2CCN(c3ccc(NC(=O)Cc4cccc(F)c4)cc3)CC2)CCO1 (stereo not drawn),5,0,1,0,nt,nt,
Cc1ccc(C(c2ccc(C)o2)c2ccccc2N)o1,0,0,67*,1,3,6,
SMILES,TEAD-YAP inh,FBW7 activator,MITF inh,GPR151 ag,MITF confirm,AS interf ctr,others
Cc1cc(Cl)cc(Cl)c1OCCOCCNCCN,13,0,65*,0,-1,9,
Cc1ccc(N2CC(=O)Nc3c(sc4nc(C)cc(C)c34)C2=O)cc1,3,0,-6,2,nt,nt,
CCOC(=O)N1CCN(C2CCC(=O)N(CCOc3ccccc3)CC2)CC1 (stereo not drawn),4,0,-11,2,nt,nt,
CCN1CCN(CCCOc2cccc(Oc3ccccc3)c2)CC1,-6,-1,69*,-1,7,16,
CCN1CCN(CCOc2ccc3ccccc3c2Cl)CC1,-2,0,58*,0,11,19,
O=C1CC(Nc2ccc(O)cc2)C(=O)N1c1ccccc1 (stereo not drawn),-1,0,-7,0,nt,nt,
O=C(Nc1ccccc1NC(=O)C1(c2cccs2)CCCC1)c1ccccn1,9,0,3,1,nt,nt,
O=c1c2cccnc2n(Cc2cccc(F)c2)c(=O)n1Cc1ccc(F)cc1,-6,0,-5,-1,nt,nt,
